Only some compounds are listed: those with a hit (about 14% of all), similar ones and a draw of the others.
Pf growth 48h = inhibits P. falciparum growth in the first generation, 48 h; P. falciparum luciferase growth in erythrocytes, 48 h; Potency, µM (top dose mostly 28.7 µM), usual class: inhibitors; actives 5.9% (n = 310,000); AID 504832
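A one-generation exposure of luciferase-tagged malaria parasites in RPMI 1640/Albumax erythrocyte culture, 37 C and 5% CO2. Inhibition is inferred from decreased luminescence after adding detection reagent.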
FBPA Giardia inh = blocks Giardia fructose-bisphosphate aldolase activity; actives 0.71% (n = 290,000); Potency, µM (doses to about 59.6 µM), usual class: inhibitors; purified Giardia FBPA; also: nearly all actives have a fitted effect of over 55% in size
Target sequence (A8B2U2 whole entry, looked up): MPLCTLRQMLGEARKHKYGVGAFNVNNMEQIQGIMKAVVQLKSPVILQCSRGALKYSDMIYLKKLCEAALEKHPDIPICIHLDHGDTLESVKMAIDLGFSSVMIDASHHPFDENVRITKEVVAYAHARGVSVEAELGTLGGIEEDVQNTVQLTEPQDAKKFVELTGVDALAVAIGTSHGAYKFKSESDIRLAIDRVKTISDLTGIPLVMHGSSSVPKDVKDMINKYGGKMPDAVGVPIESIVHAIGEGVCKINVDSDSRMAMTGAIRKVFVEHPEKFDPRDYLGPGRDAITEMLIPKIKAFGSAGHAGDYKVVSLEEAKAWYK
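Giardia FBPA (40 nM reagent) was preincubated 10 min at RT with compound (up to 57.5 uM final), then substrate plus GAPDH/TPI/NAD/arsenate coupling system with diaphorase/resazurin was added; resorufin fluorescence (525/598 nm) was read after 20 min.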
Pf growth 96h = P. falciparum growth inhibition at 96 hours; Potency, µM (highest dose often 28.7 µM), usual class: inhibitors; P. falciparum luciferase reporter growth, 96 h; actives 6.9% (n = 320,000)
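Readout is luminescence from an integrated firefly luciferase in P. falciparum. Red cells, 2% hematocrit and 0.05% parasitemia final, were cultured with compound through two parasite generations (96 hours) at 37 C, 5% CO2.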
Sm TGR block = inhibitors of Schistosoma mansoni thioredoxin glutathione reductase; actives 3% (n = 360,000); purified TGR, DTNB reduction, TNB absorbance 405 nm; Q962Y6; AID 485364; Potency, µM (doses to about 114 µM), actives largely listed as inhibitors; also: nearly all actives have a fitted effect of over 60% in size
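First, TGR (20 nM dispensed) and NADPH were mixed with compound. Second, a 15 min room-temperature incubation followed. Third, further NADPH and then DTNB were added to start the reaction. Finally, TNB absorbance was monitored kinetically.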
HCMV inh = blocks human cytomegalovirus replication. HFF cells, HCMV-luciferase reporter, 72 h; hits give low values. activity change, negative = inhibition, % at 57.5 µM. actives 4.5% (n = 410,000); in the data active = activity change below about -60%; inconclusive = no clear call, values can overlap the other calls; inactive = above about -39%
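Cell-based, HFFs, 1000 cells/well, 16 h 37C; cpds in DMSO + HCMV-luc, MOI 1 PFU/cell; 72 h 37C; OneGlo luminescence after 5 min RT; norm. to buffer vs Salinomycin 10uM.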
Each line names hits and unclear results; the compound was inactive in the other large screens. Unless noted, calls follow the shape of the dose curve; as a rule, active = well fitted curve in the direction sought with a large enough effect; inconclusive = small, poorly fitted or top-dose-only effect, or another doubt; inactive = no such curve, though single readings can be large; an effect the other way counts as inactive or inconclusive.

Cc1cc(C)c2c(N)c(C(=O)c3ccccc3)oc2n1	Pf growth 96h 2.3µM
COC(=O)c1ccc(S(=O)(=O)N2CCc3ccccc32)cc1	Pf growth 96h 9.28µM
Nc1ccc(C2(c3ccc(N)cc3)c3ccccc3C(=O)c3ccccc32)cc1	none (no result: Pf growth 48h, FBPA Giardia inh, Pf growth 96h, Sm TGR block)
CC1=C(C(=O)OC(C)(C)C)C(c2ccco2)C(C#N)=C(N)O1 (centres undefined)	Pf growth 96h 2.1µM
CCOc1ccccc1OCC(=O)Nc1cccc(S(=O)(=O)N2CCCCCC2)c1	Pf growth 48h inconclusive, Pf growth 96h 13µM (no result: FBPA Giardia inh)
CCC(CC)C(=O)Nc1ccc(C(=O)Nc2cc(C)on2)cc1	HCMV inh inconclusive
O=C1C2C3C=CC(CC3)C2C(=O)N1c1ccc(Br)cc1[N+](=O)[O-] (centres undefined)	none
CCc1ccc2oc(C(=O)N(Cc3ccc(N(C)C)cc3)Cc3ccco3)c(C)c2c1	none (no result: Pf growth 48h, FBPA Giardia inh, Pf growth 96h)
Cc1nc(NCCc2ccc(S(N)(=O)=O)cc2)c2c(C)c(C)sc2n1	Pf growth 48h inconclusive, HCMV inh -88 (no result: Pf growth 96h)
CC(Cl)C(=O)Nc1cc(C(F)(F)F)ccc1N1CCOCC1 (centres undefined)	Pf growth 48h inconclusive, Pf growth 96h inconclusive
c1ccc(Cn2nnc3c(NCC4CCCO4)ncnc32)cc1 (centres undefined)	Pf growth 96h 11.7µM
Cc1c(C(=O)NCc2ccccc2)oc2ccc(S(=O)(=O)N3CCCC3)cc12	Pf growth 96h inconclusive, Sm TGR block inconclusive (no result: Pf growth 48h)
O=C1C=CC(=O)c2c(O)c(N3CCN(CCOCCO)CC3)c(Br)c(O)c21	HCMV inh -98 (no result: Pf growth 48h, FBPA Giardia inh, Pf growth 96h, Sm TGR block)
CC(C)NC(=O)C1(C)CN(S(C)(=O)=O)CC(=O)N1Cc1ccc2c(c1)OCO2 (centres undefined)	none (no result: Pf growth 48h, FBPA Giardia inh, Pf growth 96h, Sm TGR block)
